T1: RBFOX1 RRM (Homo sapiens, UniProt Q9NWB1 109-208)
T1 sequence: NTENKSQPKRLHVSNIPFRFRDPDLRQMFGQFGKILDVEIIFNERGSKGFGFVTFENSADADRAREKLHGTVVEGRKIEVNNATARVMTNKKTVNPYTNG

B1: AACCAGU (DNA:RNA)
RNA: GGGAGACCGGAAUUCAGAUUGUCCAACCAGUUUAAAUCCCGUCGUAGCCACCA
DNA 1: CAATCTGAATTCCGGTCTCCC
DNA 2: TGGTGGCTACGACGGGATT
B2: AAUAAUU (DNA:RNA)
RNA: B1 RNA with C27U, C28A, G30U
DNA 1: CAATCTGAATTCCGGTCTCCC
DNA 2: TGGTGGCTACGACGGGATT
B3: UGUGACC (DNA:RNA)
RNA: B1 RNA with A25U, A26G, C27U, C28G, G30C, U31C
DNA 1: CAATCTGAATTCCGGTCTCCC
DNA 2: TGGTGGCTACGACGGGATT
B4: CAAGGCG (DNA:RNA)
RNA: B1 RNA with A25C, C27A, C28G, A29G, G30C, U31G
DNA 1: CAATCTGAATTCCGGTCTCCC
DNA 2: TGGTGGCTACGACGGGATT
B5: CUCGCUC (DNA:RNA)
RNA: B1 RNA with A25C, A26U, C28G, A29C, G30U, U31C
DNA 1: CAATCTGAATTCCGGTCTCCC
DNA 2: TGGTGGCTACGACGGGATT
B6: UUUUCCG (DNA:RNA)
RNA: GGGAGACCGGAAUUCAGAUUGUCCUUUUCCGUUAAAUCCCGUCGUAGCCACCA
DNA 1: CAATCTGAATTCCGGTCTCCC
DNA 2: TGGTGGCTACGACGGGATT
B7: CAUCAAA (DNA:RNA)
RNA: B1 RNA with A25C, C27U, G30A, U31A
DNA 1: CAATCTGAATTCCGGTCTCCC
DNA 2: TGGTGGCTACGACGGGATT
B8: GCCGGCC (DNA:RNA)
RNA: B1 RNA with A25G, A26C, C28G, A29G, G30C, U31C
DNA 1: CAATCTGAATTCCGGTCTCCC
DNA 2: TGGTGGCTACGACGGGATT
B9: UACAGCU (DNA:RNA)
RNA: B1 RNA with A25U, C28A, A29G, G30C
DNA 1: CAATCTGAATTCCGGTCTCCC
DNA 2: TGGTGGCTACGACGGGATT
B10: CUGCAUC (DNA:RNA)
RNA: B1 RNA with A25C, A26U, C27G, G30U, U31C
DNA 1: CAATCTGAATTCCGGTCTCCC
DNA 2: TGGTGGCTACGACGGGATT
B11: UGCAUAU (DNA:RNA)
RNA: B1 RNA with A25U, A26G, C28A, A29U, G30A
DNA 1: CAATCTGAATTCCGGTCTCCC
DNA 2: TGGTGGCTACGACGGGATT
B12: UGCAUUU (DNA:RNA)
RNA: B1 RNA with A25U, A26G, C28A, A29U, G30U
DNA 1: CAATCTGAATTCCGGTCTCCC
DNA 2: TGGTGGCTACGACGGGATT
B13: CUGCAUG (DNA:RNA)
RNA: B1 RNA with A25C, A26U, C27G, G30U, U31G
DNA 1: CAATCTGAATTCCGGTCTCCC
DNA 2: TGGTGGCTACGACGGGATT
B14: UGCAUGU (DNA:RNA)
RNA: B1 RNA with A25U, A26G, C28A, A29U
DNA 1: CAATCTGAATTCCGGTCTCCC
DNA 2: TGGTGGCTACGACGGGATT
B15: CUGCAUA (DNA:RNA)
RNA: B1 RNA with A25C, A26U, C27G, G30U, U31A
DNA 1: CAATCTGAATTCCGGTCTCCC
DNA 2: TGGTGGCTACGACGGGATT
B16: GCUGUAU (DNA:RNA)
RNA: B1 RNA with A25G, A26C, C27U, C28G, A29U, G30A
DNA 1: CAATCTGAATTCCGGTCTCCC
DNA 2: TGGTGGCTACGACGGGATT
B17: AUACGAU (DNA:RNA)
RNA: B1 RNA with A26U, C27A, A29G, G30A
DNA 1: CAATCTGAATTCCGGTCTCCC
DNA 2: TGGTGGCTACGACGGGATT
B18: AUUCUCC (DNA:RNA)
RNA: B6 RNA with U25A, U28C, C29U, G31C
DNA 1: CAATCTGAATTCCGGTCTCCC
DNA 2: TGGTGGCTACGACGGGATT
B19: CACCUGC (DNA:RNA)
RNA: B1 RNA with A25C, A29U, U31C
DNA 1: CAATCTGAATTCCGGTCTCCC
DNA 2: TGGTGGCTACGACGGGATT
B20: GGGGUAC (DNA:RNA)
RNA: GGGAGACCGGAAUUCAGAUUGUCCGGGGUACUUAAAUCCCGUCGUAGCCACCA
DNA 1: CAATCTGAATTCCGGTCTCCC
DNA 2: TGGTGGCTACGACGGGATT
B21: GGGGUCC (DNA:RNA)
RNA: B20 RNA with A30C
DNA 1: CAATCTGAATTCCGGTCTCCC
DNA 2: TGGTGGCTACGACGGGATT
B22: CGGGUAC (DNA:RNA)
RNA: B20 RNA with G25C
DNA 1: CAATCTGAATTCCGGTCTCCC
DNA 2: TGGTGGCTACGACGGGATT
B23: CGGGUCG (DNA:RNA)
RNA: B20 RNA with G25C, A30C, C31G
DNA 1: CAATCTGAATTCCGGTCTCCC
DNA 2: TGGTGGCTACGACGGGATT
B24: GUACUCU (DNA:RNA)
RNA: B1 RNA with A25G, A26U, C27A, A29U, G30C
DNA 1: CAATCTGAATTCCGGTCTCCC
DNA 2: TGGTGGCTACGACGGGATT
B25: GGGGAGA (DNA:RNA)
RNA: B20 RNA with U29A, A30G, C31A
DNA 1: CAATCTGAATTCCGGTCTCCC
DNA 2: TGGTGGCTACGACGGGATT
B26: GGGGUCG (DNA:RNA)
RNA: B20 RNA with A30C, C31G
DNA 1: CAATCTGAATTCCGGTCTCCC
DNA 2: TGGTGGCTACGACGGGATT
B27: GGGUACU (DNA:RNA)
RNA: B20 RNA with G28U, U29A, A30C, C31U
DNA 1: CAATCTGAATTCCGGTCTCCC
DNA 2: TGGTGGCTACGACGGGATT
B28: CGUACUC (DNA:RNA)
RNA: B20 RNA with G25C, G27U, G28A, U29C, A30U
DNA 1: CAATCTGAATTCCGGTCTCCC
DNA 2: TGGTGGCTACGACGGGATT
B29: GGUACUC (DNA:RNA)
RNA: B20 RNA with G27U, G28A, U29C, A30U
DNA 1: CAATCTGAATTCCGGTCTCCC
DNA 2: TGGTGGCTACGACGGGATT
B30: GGGUCGU (DNA:RNA)
RNA: B20 RNA with G28U, U29C, A30G, C31U
DNA 1: CAATCTGAATTCCGGTCTCCC
DNA 2: TGGTGGCTACGACGGGATT
B31: GGGUCCG (DNA:RNA)
RNA: B6 RNA with U25G, U26G, U27G
DNA 1: CAATCTGAATTCCGGTCTCCC
DNA 2: TGGTGGCTACGACGGGATT

Positions count from the first letter of the chain named. Over roughly 16,000 sequences, “ka relative to ugcaugu” has its median near 0.0091; the highest 2% begin near 0.032. This excerpt belongs to a sample that is enriched for the highest values.

The target of the assay is T1, RBFOX1 RRM. Kind of assay: EMSA; HiTS-Eq, 1 nM pool, 10 min; buffer printed only for the single-RNA assays: 10 mM Tris pH 7.5, 150 mM NaCl, 3.4 mM EDTA, 0.001% NP-40, 30 C. As to conditions: tags: His6 N-terminal (pET28a); label: 5' 32P. The method, boiled down: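 Purified RbFox RRM, wild type or mutant, was incubated for 10 min in 50 µL with 1 nM of a 5′-radiolabelled RNA pool carrying 7 randomized nucleotides, whose flanks were annealed to DNA oligonucleotides, over a series of increasing protein concentrations. Unbound RNA was resolved on 8% native PAGE, cut out, reverse-transcribed, barcoded by PCR and sequenced on an Illumina HiSeq 2500. Relative association constants were derived from changes in read counts for each RNA species versus the control reaction and normalised to the cognate motif.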
Background: Mobility shift assays separate free from complexed probe on a gel.
On to B1, for which the binding signal is 0.000945 KA relative to UGCAUGU.

In the case of B2, the binding signal is 0.00136 KA relative to UGCAUGU.

With B3, the binding signal was 0.0155 KA relative to UGCAUGU.

As for B4, the binding signal is 0.00837 KA relative to UGCAUGU.

As for B5, the binding signal was 0.00968 KA relative to UGCAUGU.

As for B6, the binding signal is 0.0112 KA relative to UGCAUGU.

Take B7: the binding signal is 0.00054 KA relative to UGCAUGU.

B8: the binding signal is 0.0116 KA relative to UGCAUGU.

With B9, the binding signal was 0.00395 KA relative to UGCAUGU.

As to B10, the binding signal was 0.0212 KA relative to UGCAUGU.

Consider B11, for which the binding signal was 0.0115 KA relative to UGCAUGU.

Turning to B12, the binding signal is 0.0179 KA relative to UGCAUGU.

For the molecule B13, the binding signal was 1.04 KA relative to UGCAUGU.

As to B14, the binding signal was 1 KA relative to UGCAUGU.

Regarding B15, the binding signal was 0.017 KA relative to UGCAUGU.

In the case of B16, the binding signal is 0.013 KA relative to UGCAUGU.

Turning to B17, the binding signal was 0.00313 KA relative to UGCAUGU.

In the case of B18, the binding signal is 0.00179 KA relative to UGCAUGU.

Take B19: the binding signal is 0.00791 KA relative to UGCAUGU.

Consider B20, for which the binding signal is 0.0356 KA relative to UGCAUGU.

B21: the binding signal was 0.0259 KA relative to UGCAUGU.

In the case of B22, the binding signal is 0.0309 KA relative to UGCAUGU.

As for B23, the binding signal is 0.0322 KA relative to UGCAUGU.

Take B24: the binding signal is 0.0101 KA relative to UGCAUGU.

For the molecule B25, the binding signal was 0.0242 KA relative to UGCAUGU.

Regarding B26, the binding signal is 0.0492 KA relative to UGCAUGU.

Regarding B27, the binding signal is 0.0165 KA relative to UGCAUGU.

In the case of B28, the binding signal is 0.00584 KA relative to UGCAUGU.

Take B29: the binding signal is 0.032 KA relative to UGCAUGU.

With B30, the binding signal is 0.0214 KA relative to UGCAUGU.

Consider B31, for which the binding signal was 0.0257 KA relative to UGCAUGU.

Values taken from paper PMC9911399, “Two distinct binding modes provide the RNA-binding protein RbFox with extraordinary sequence specificity”.
